miR122 inh: raises miR-122 sensor activity in Huh7 cells. 340,000 tested, 0.14% active. activation, % at 12.5 µM. Huh7 psiCHECK-miR122 Renilla luciferase sensor, 48 h. AID 623901;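 active = mean activation of 30% or more, with every replicate also reaching 30%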;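 also: 0% = median of neutral control wells and 100% = median of positive control wells; higher luciferase signal means stronger suppression of miR-122 activity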
Active calls of the source: *. This excerpt belongs to a sample that is enriched for hits.

SMILES | miR122 inh
C/C=C/c1cnc2c(c1)C(=O)N([C@@H](C)CO)C[C@H](C)[C@@H](CN(C)C(=O)Nc1ccccc1F)O2 | -2.8
Cc1nnc(NC(=O)CSc2nc(C(C)C)nc3sc(C)c(C)c23)s1 | 55.1*
C[C@@H]1CN([C@H](C)CO)S(=O)(=O)c2ccc(C#C[C@@H](C)O)cc2O[C@@H]1CN(C)Cc1cccnc1 | -3.4
CCNC(=O)Nc1ccc2c(c1)C(=O)N(C)[C@H]1CC[C@H](CC(=O)Nc3cccc(F)c3)O[C@@H]1CO2 | 66.7*
COc1ccc(C(C(=O)NC2CCCCC2)N(C(=O)CCl)c2cccc(Cl)c2)cc1 (stereo not given) | 55.4*
C[C@H]1CN([C@@H](C)CO)C(=O)c2cc(-c3ccncc3)cnc2O[C@@H]1CN(C)C(=O)C1CCOCC1 | -9.5
COc1cccc(S(=O)(=O)N(C)C[C@@H]2Oc3ncc(-c4ccc(F)cc4)cc3C(=O)N([C@H](C)CO)C[C@@H]2C)c1 | 5.7
C[C@H]1CN([C@@H](C)CO)S(=O)(=O)c2ccc(C3=CCCCC3)cc2O[C@H]1CN(C)C(=O)CC1CC1 | 7.4
COCC(=O)N(C)C[C@H]1Oc2cc(-c3cccc(F)c3)ccc2S(=O)(=O)N([C@@H](C)CO)C[C@@H]1C | -6.1
O=C(COC(=O)Cc1ccc(S(=O)(=O)N2CCOCC2)s1)Nc1ccc2c(c1)OCO2 | 31.4*
C[C@H](CO)N1C[C@H](C)[C@H](CN(C)CC2CCOCC2)Oc2cc(C#Cc3cccnc3)ccc2S1(=O)=O | 3.3
C[C@@H]1CN([C@H](C)CO)C(=O)c2cc(C#CC3(O)CCCC3)cnc2O[C@@H]1CN(C)C(=O)CN(C)C | 5.9
O=C(NC[C@H]1N[C@H](CO)[C@H]1c1ccccc1)c1ccccc1F | -108.3
Cc1ccc(N(Cc2ccco2)C(=O)c2ccc(N3CCCCC3)c([N+](=O)[O-])c2)cc1 | -164.5
C[C@H](CO)N1C[C@H](C)[C@H](CN(C)C(=O)Cc2ccccn2)Oc2ncc(-c3cccc(C(=O)N(C)C)c3)cc2C1=O | -5.2
C/C=C/c1cnc2c(c1)C(=O)N([C@@H](C)CO)C[C@H](C)[C@@H](CN(C)C(=O)c1cccnc1)O2 | -20.1
CCCN(C)C[C@@H]1Oc2cc(C#CCN(C)C)ccc2S(=O)(=O)N([C@H](C)CO)C[C@@H]1C | -5.3
C[C@H](CO)N1C[C@H](C)[C@@H](CN(C)C(=O)Cc2ccncc2)Oc2ncc(C#Cc3ccccc3F)cc2C1=O | -2.6
COc1ccccc1C#Cc1ccc2c(c1)O[C@H](CN(C)Cc1cccnc1)[C@H](C)CN([C@@H](C)CO)S2(=O)=O | 39.3*
CNC[C@H]1Oc2cc(C#CCC3CCCC3)ccc2S(=O)(=O)N([C@@H](C)CO)C[C@@H]1C | -14.2
CC(=O)N(C)C[C@H]1Oc2cc(C#C[C@H](C)O)ccc2S(=O)(=O)N([C@@H](C)CO)C[C@@H]1C | 0.7
C[C@@H]1CN([C@@H](C)CO)S(=O)(=O)c2ccc(C#C[C@@H](C)O)cc2O[C@@H]1CN(C)Cc1cncnc1 | 9.3
CO[C@H]1CN(C)C(=O)c2cc(NC(=O)c3nc4ccccc4s3)ccc2OC[C@H](C)N(Cc2ccncc2)C[C@H]1C | -9.5
COc1ccccc1C#Cc1ccc2c(c1)O[C@H](CN(C)Cc1ccncc1)[C@@H](C)CN([C@H](C)CO)S2(=O)=O | 1.9
C[C@H](CO)N1C[C@H](C)[C@H](CN(C)C(=O)c2cccc(F)c2)Oc2ncc(-c3cccc(F)c3)cc2C1=O | -3.3
SMILES | miR122 inh
CN(C)CCNc1ncnc2c1sc1nc(N3CCOCC3)c3c(c12)CC(C)(C)SC3 | 56.1*
C[C@H](CO)N1C[C@H](C)[C@H](CN(C)C(=O)c2cccc(F)c2)Oc2ncc(/C=C/c3ccccc3)cc2C1=O | -3.0
CCCC#Cc1ccc2c(c1)O[C@H](CN(C)C(=O)NCCC)[C@H](C)CN([C@@H](C)CO)S2(=O)=O | -10.2
CC(=O)N(C)C[C@@H]1[C@@H](c2ccc(-c3cccc(C#N)c3)cc2)[C@H](CO)N1C(C)=O | 91.7*
C[C@H]1CN([C@@H](C)CO)S(=O)(=O)c2ccc(-c3ccccc3)cc2O[C@@H]1CN(C)Cc1ccccc1C(=O)O | -26.1
C[C@H](CO)N1C[C@H](C)[C@H](CN(C)C(=O)C2CCCCC2)Oc2ncc(-c3ccccc3F)cc2C1=O | -1.0
CC1CCN(CCc2nc3cc(NC(=O)Nc4ccccc4)ccc3n2C)CC1 | 30.9*
COCC(=O)Nc1ccc2c(c1)OC[C@@H](C)N(C(C)=O)C[C@H](C)[C@@H](OC)CN(C)C2=O | -0.6
C[C@@H]1CN([C@H](C)CO)C(=O)c2cc(-c3cncnc3)cnc2O[C@H]1CN(C)Cc1ccc(F)cc1 | -0.3
CCc1ccc(NC(=O)CN2CCc3ccccc3C2)cc1 | -264.8
CC(C)NC(=O)N(C)C[C@@H]1Oc2cc(-c3ccccc3)ccc2S(=O)(=O)N([C@@H](C)CO)C[C@H]1C | -5.1

Assay outcomes from PubChem BioAssay.
